NFkB transloc inh = blocks IL-1B driven NFkB nuclear translocation in HUVEC cells; HUVEC IL-1B NFkB p65 nuclear translocation imaging; inhibition, % at 2 µM; 0.43% of 94,000 active; AID 796;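 active means inhibition above about 30% together with a positive call from visual inspection of the well image, limit read from the data; inconclusive means inhibition above a set limit but visual check negative; inactive means inhibition not above a set limit, visual check negative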;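 further: nuclear over cytoplasmic p65 intensity ratio measured by imaging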
TNAP act mid DEA = activators of human TNAP at intermediate phosphate acceptor. P05186. purified TNAP, CDP-star luminescence, 100 mM DEA, 30 min; hits give high values; scale: 0 levamisole-inhibited, 1 vehicle-only enzyme. activation factor at 20 µM. 64,000 tested, under 10 active;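 active means activation factor of at least 2 at 20 µM, relative to controls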
Target sequence (P05186 whole entry, looked up): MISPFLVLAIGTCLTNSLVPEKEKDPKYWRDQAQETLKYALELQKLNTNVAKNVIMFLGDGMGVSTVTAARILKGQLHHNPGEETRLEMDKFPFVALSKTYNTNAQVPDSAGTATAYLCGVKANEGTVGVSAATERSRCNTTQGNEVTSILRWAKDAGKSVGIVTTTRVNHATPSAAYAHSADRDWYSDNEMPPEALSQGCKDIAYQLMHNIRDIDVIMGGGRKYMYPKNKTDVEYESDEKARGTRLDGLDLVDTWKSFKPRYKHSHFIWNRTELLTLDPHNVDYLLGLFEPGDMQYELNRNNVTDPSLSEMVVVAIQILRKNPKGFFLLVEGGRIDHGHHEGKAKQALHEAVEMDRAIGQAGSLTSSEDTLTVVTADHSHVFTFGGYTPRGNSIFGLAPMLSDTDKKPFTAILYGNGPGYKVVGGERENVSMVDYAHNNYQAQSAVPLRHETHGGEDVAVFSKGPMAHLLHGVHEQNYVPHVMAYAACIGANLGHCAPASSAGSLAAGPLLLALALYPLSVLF
HUVEC tox IL1B = HUVEC cytotoxicity counter-screen, IL-1B stimulated | AID 845 | 0.41% of 94,000 active | HUVEC cell count loss, Hoechst imaging | cell count reduction, % at 2 µM;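 active means cell count reduction more than 3 SD above the screen-wide mean, cut at about 70% in these data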
PLAP activator = human PLAP activation; 1.2% of 96,000 active; P05187; purified PLAP enzyme, luminescent substrate read-out; hits give high values; AID 696; activation fold at 20 µM; in the data active means activation fold above about 2
NFkB transloc pot = enhances IL-1B driven NFkB nuclear translocation; AID 819; 0.3% of 94,000 active; HUVEC IL-1B NFkB p65 nuclear translocation imaging; activation, % at 2 µM;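 active means activation above 40%, about the mean plus 3 SD, also judged a hit on visual image review; inconclusive means activation above 40% but not a hit on visual review; inactive means activation not above 40% and no visual hit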;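 further: percent activation is computed from the nuclear over cytoplasmic p65 intensity ratio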
Each line names hits and unclear results; the compound was inactive in the other large screens. Shown are actives, neighbours in structure and some others; about 2.1% of the full set was active somewhere.

COC(=O)CSc1nc2ncccc2[nH]1	none (no result: TNAP act mid DEA)
CCCc1ccc(Oc2cn[nH]c2-c2ccc(O)cc2O)cc1	none
CCc1nnc(NC(=O)CN2CCN(c3ccccc3OC)CC2)s1	none
Cc1ccccc1-n1c(CSC(=N)N)nc2ccccc2c1=O	PLAP activator 2.3 (no result: TNAP act mid DEA)
CCC(C)NCCCCOc1ccc(C)cc1[N+](=O)[O-] (configuration not stated)	none (no result: TNAP act mid DEA)
Cc1[nH]n(-c2ccccc2)c(=S)c1C=Nc1cccc([N+](=O)[O-])c1	none (no result: TNAP act mid DEA)
COCc1[nH][nH]c(=O)c1C=Nc1ccc(Cl)cc1	none (no result: TNAP act mid DEA)
CCC(=O)Nc1ccccc1C(=O)OCC(=O)Nc1ccc(S(N)(=O)=O)cc1	none
CCCNc1nc2c(c(=O)n(C)c(=O)n2C)n1CCc1ccccc1	NFkB transloc inh 99.9
CC(C(=O)Nc1ccccc1F)N1C(=O)c2ccccc2C1=O (configuration not stated)	none
CCN1CCN(C(=O)CCc2ccc(S(=O)(=O)NCCc3ccccc3)cc2)CC1	none (no result: TNAP act mid DEA, PLAP activator)
COc1ccc(OC)c(-n2c(-c3ccc(C)cc3)n[nH]c2=S)c1	HUVEC tox IL1B 88 (no result: TNAP act mid DEA)
N#Cc1c(N)sc2c1CCN(CCc1ccccc1)C2	none (no result: TNAP act mid DEA, PLAP activator)
Cn1c(=O)c2c(nc(NCCO)n2CCc2ccccc2)n(C)c1=O	none (no result: NFkB transloc inh, HUVEC tox IL1B, NFkB transloc pot)
c1ccc2[nH]c(CSc3nnc(-c4ccncc4)o3)nc2c1	PLAP activator 2.2 (no result: NFkB transloc inh, HUVEC tox IL1B, NFkB transloc pot)
COc1ccc(-c2[nH]c(-c3ccc(C(=O)O)cc3)nc2-c2ccccc2)cc1	NFkB transloc inh 64 (no result: TNAP act mid DEA)
O=C(CCSc1nnc(-c2ccncc2)o1)Nc1ccccc1Cl	none (no result: TNAP act mid DEA)
COc1ccc(NC(=O)COC(=O)CCCc2c[nH]c3ccccc23)cc1OC	none (no result: TNAP act mid DEA)
Clc1cccc(/C=N/Nc2nc(Cl)nc3ccccc23)c1	none (no result: TNAP act mid DEA)
NC(=O)/C=C\C(=O)Nc1cccc(C(F)(F)F)c1	HUVEC tox IL1B 83.7 (no result: TNAP act mid DEA)
CCOC(=O)N1CCC(N2C(=O)c3ccccc3C2Nc2cc(C(=O)OC)cc(C(=O)OC)c2)CC1 (configuration not stated)	NFkB transloc pot 41.6
Cc1cccc(NC(=O)CSc2ncnc3nc[nH]c23)c1	none (no result: TNAP act mid DEA)
Cc1cc(C)nc(Nc2ccc(N3CCCC3)cc2)n1	none
COc1ccc(S(=O)(=O)Cc2ccccc2)cc1N	none (no result: NFkB transloc inh, HUVEC tox IL1B, NFkB transloc pot)
CCCCN(Cc1ccccc1)c1ncnc2nc[nH]c12	PLAP activator 2.1 (no result: NFkB transloc inh, HUVEC tox IL1B, NFkB transloc pot)
COc1ccc(S(=O)(=O)Nc2ccc3c(c2)COC3=O)cc1OC	none
CCc1nn(-c2ccccc2)c2c1-c1cc(OC)c(OC)cc1C1(N2)C(=O)Nc2ccccc21 (configuration not stated)	none (no result: TNAP act mid DEA)
Nn1c(SCc2nc3ccccc3[nH]2)nnc1-c1cccnc1	PLAP activator 2 (no result: NFkB transloc inh, HUVEC tox IL1B, NFkB transloc pot)
CN(C)CCCOC(=O)c1ccccc1	none (no result: TNAP act mid DEA)
O=C(CN1C(=O)CCC1=O)Nc1nc(-c2ccccn2)cs1	TNAP act mid DEA 15.4, PLAP activator 2.2
CCCc1cc(-c2[nH]ncc2-c2ccc(C(=O)OCC)o2)c(O)cc1O	PLAP activator 2.1
Cc1nc2ncnn2c(N2CCCC(C(=O)Nc3ccc4c(c3)CCC4)C2)c1C (configuration not stated)	PLAP activator 2.1 (no result: NFkB transloc inh, HUVEC tox IL1B, NFkB transloc pot)
CC(C)c1ccc(C(=O)CSc2n[nH]c(-c3ccncc3)n2)cc1	none (no result: TNAP act mid DEA)
Cc1ccc2nc(NC(=O)CN(C)S(=O)(=O)c3ccc(Br)s3)sc2c1	NFkB transloc inh 37.6
CSCC[C@H](NC(=O)OC(C)(C)C)C(=O)N/N=C/c1c(C)[nH]c(=O)[nH]c1=O	PLAP activator 2.2 (no result: TNAP act mid DEA)
Cc1ccc(C(=O)c2cn[nH]c2-c2ccccc2O)cc1	PLAP activator 2 (no result: TNAP act mid DEA)
Clc1ccc(-c2noc(COc3ccccc3)n2)cc1	none (no result: NFkB transloc inh, HUVEC tox IL1B, NFkB transloc pot)
COc1ccc(O)c(-c2cn[nH]c2-c2cccs2)c1	none
Cc1nnc(Sc2nc(Sc3nnc(C)s3)nc(N3CCN(C)CC3)n2)s1	none (no result: NFkB transloc inh, HUVEC tox IL1B, PLAP activator, NFkB transloc pot)
CN(C)CCCNS(=O)(=O)c1ccc(N2CCC(c3ccc(Cl)cc3)=N2)cc1	PLAP activator 2.3 (no result: TNAP act mid DEA)
Fc1ccc(CSc2nc3ccccc3[nH]2)cc1	none (no result: TNAP act mid DEA)
COC(=O)c1ccccc1NC1CC(=O)N(c2c(C)cccc2C)C1=O (configuration not stated)	none (no result: TNAP act mid DEA)
CCCc1cc2c(c(NC(C)=O)n1)c(=O)oc1ccccc12	HUVEC tox IL1B 78 (no result: PLAP activator)
O=C(Nc1cccc(C(=O)N2CCCCCC2)c1)c1ccco1	HUVEC tox IL1B 72
CCOC(=O)Cc1[nH]nc2c1C(c1cc(OC)ccc1OC)C(C#N)=C(N)O2 (configuration not stated)	none
COC(=O)c1ccccc1NC(=O)CSc1nnc(-c2ccc(OC)cc2)n1C	none (no result: TNAP act mid DEA, PLAP activator)
COc1cc(CN2CCN(c3ccc(C)cc3)CC2)cc([N+](=O)[O-])c1O	none (no result: TNAP act mid DEA)
COc1cccc2[nH]c3c(N4CCN(Cc5ccc6c(c5)OCO6)CC4)ncnc3c12	PLAP activator 2.1
COCCN(C(=O)c1ccco1)C(C(=O)NC1CCCC1)c1cccs1 (configuration not stated)	none (no result: TNAP act mid DEA, PLAP activator)
Clc1ccc(OCc2nc(-c3ccccn3)no2)c(Br)c1	NFkB transloc inh 35.5
C=CCc1cc(Cl)ccc1OCCN(C)C	HUVEC tox IL1B 84.8 (no result: TNAP act mid DEA)
CCOC(=O)COc1ccc2c(c1)c(C(=O)OCC)c(C)n2CC	none (no result: TNAP act mid DEA)
CCCCN1CC(O)=C(c2nc3ccccc3s2)C1=N	none (no result: NFkB transloc inh, HUVEC tox IL1B, NFkB transloc pot)
COc1ccc(Cc2nc(-c3ccc(Cl)cc3)no2)cc1	PLAP activator 2
COc1ccc(C(c2nnnn2C2CCCCC2)N2CCN(c3ccc(OC)cc3)CC2)cc1 (configuration not stated)	NFkB transloc pot 56.6
Cc1cccc(C(=O)NNC2=C(C(=O)C(F)(F)F)CCC2)c1O	PLAP activator 2.3 (no result: TNAP act mid DEA)
CN1C(=O)/C(=C/c2ccccc2OCc2cccc(F)c2)NC1=S	none (no result: TNAP act mid DEA)
CCCN(c1ccc(OCC)cc1)c1ncnc2nc[nH]c12	PLAP activator 2.1 (no result: NFkB transloc inh, HUVEC tox IL1B, NFkB transloc pot)
CCCn1cnc2cc(NCc3cccc(OC)c3O)ccc21	PLAP activator 2.7
COC(=O)Cn1cnc2c(nnn2-c2cccc(Cl)c2)c1=O	none (no result: NFkB transloc inh, HUVEC tox IL1B, PLAP activator, NFkB transloc pot)

Bioassay records from PubChem.
